# The list is not random: actives were taken first. Their share in the collection is about 7.9%.
# KB-V1 cytotox: KB-V1 MDR subline cytotoxicity; KB-V1 MDR cells viability, CellTiter-Glo, 72 h; Potency, µM (doses to about 46.1 µM), hits mostly cytotoxic; 3.4% of 400,000 active; AID 1347076; further: on the % scale 0 is the no-effect control and ±100 the full control effect; nearly all actives have a fitted effect of over 60% in size
#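 Cytotoxicity via CellTiter-Glo luminescence after 72 h compound exposure at 37 degrees C. Cells: drug-selected KB-V1 line, DMEM phenol-red free plus 10% FBS. Compounds tested at multiple concentrations; normalized data fitted to concentration-effect curves.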
# MCF10A rereplic: DNA re-replication induction in MCF 10a cells. 2.9% of 350,000 active. Potency, µM (highest dose often 46.1 µM), for inactives: at the highest dose activity, positive = re-replication, actives largely listed as activators. MCF 10A DNA re-replication, Hoechst nuclear intensity, 48 h; further: % of control where 0% means no effect; nearly all actives have a fitted effect of over 50% in size
# KB-3-1 tox: KB-3-1 parental cell cytotoxicity; KB-3-1 viability, CellTiter-Glo ATP luminescence, 72 h; Potency, µM (doses to about 46.1 µM), most hits filed as cytotoxic; 1.4% of 400,000 active; further: on the % scale 0 is the no-effect control and ±100 the full control effect; nearly all actives have a fitted effect of over 60% in size
#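 KB-3-1 cells, DMEM (no phenol red) + 10% FBS; compound by pin transfer, 72 h, 37 °C. Readout: CellTiter-Glo luminescence after 10 min. Data normalized, curve-fitted.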
# HT1080 IDH1KD tx: toxicity to HT-1080 IDH1 knockdown cells (counter line); HT-1080 IDH1 knockdown viability, ATP luminescence, 48 h; Potency, µM (doses to about 46.1 µM), for the others: at the top dose activity, negative = toxicity, hits mostly cytotoxic; AID 686971; 2% of 360,000 active;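 further: 0% = DMSO wells and -100% = cell-free medium wells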
#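 After a 2 h attachment period, IDH1KD HT-1080 cells took pin-transferred compound for 48 h at 37 °C; ATP-based luminescence after 10 min room-temperature reagent incubation reported viability.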
# SW480 rerep: induces DNA re-replication in SW480 colon adenocarcinoma cells | 1.8% of 340,000 active | AID 624297 | Potency, µM (top dose mostly 46.1 µM), for the others: top-dose re-replication activation, usual class: activators | SW480 DNA re-replication, Hoechst DNA content imaging, 48 h; further: % of control where 0% means no effect; nearly all actives have a fitted effect of over 55% in size
#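 Hoechst fluorescence of nuclei (405 nm excitation, 500-530 nm emission) measured by plate-scanning imager after 48 hr compound exposure at 37 C; re-replication scored as increased number of nuclei with elevated intensity.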
# HT1080NT lethal: kills 2HG-producing HT-1080-NT fibrosarcoma cells | HT-1080-NT fibrosarcoma viability, CellTiter-Glo ATP luminescence, 48 h | Potency, µM (highest dose often 46.1 µM), for the others: top-dose activity, negative = less viability, hits mostly cytotoxic | 1.6% of 360,000 active;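 further: NT is the 2HG producing partner of a matched IDH1 knockdown line; 0% = DMSO-treated cells and -100% = media-only wells without cells; nearly all actives have a fitted effect of over 55% in size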
#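 750 cells/well, RPMI + 5% FBS; 2 h settle, compound pin-transfer, 48 h at 37 degrees C. CellTiter-Glo 10 min RT, luminescence. Normalized to DMSO and media-only wells.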
# The depositor's hits bear a star; i = inactive; ? = inconclusive; nt = not tested or not shown; [ ] = remark or other dose. The call rests on the fitted dose curve; in most records, active means well fitted curve in the direction sought with a large enough effect; inconclusive means small, poorly fitted or top-dose-only effect, or another doubt; inactive means no such curve, though single readings can be large; an effect the other way counts as inactive or inconclusive. Potency means the concentration at half of the fitted maximal effect.
SMILES,KB-V1 cytotox,MCF10A rereplic,KB-3-1 tox,HT1080 IDH1KD tx,SW480 rerep,HT1080NT lethal
COc1ccc(C2NC(=S)NC3=C2CCCC3=C2SCCS2)cc1 (configuration not stated),i,19%,?,6.5µM*,?,9.2µM*
CC(C)C[C@H]1CN(CCCC[C@H]2CNC(=O)C(=O)N2CCC2CCCCC2)C(=O)C(=O)N1CC1CCCCC1,?,nt,i,1%,nt,11%
C#CC(=O)N(c1cccc(OC)c1)C(C(=O)NC1CCCC1)c1cccs1 (configuration not stated),i,-2%,i,40µM*,-9%,0.25µM*
CC(NC(=O)CCN1C(=O)c2ccccc2C1=O)c1ccccc1 (configuration not stated),i,1%,i,2%,-1%,6%
O=C(CCl)N1CCN(S(=O)(=O)Cc2ccccc2)CC1,?,?,23µM*,?,211%,?
COc1c(S(=O)(=O)NCCCn2ccnc2)ccc(Cl)c1Cl,i,12µM*,i,4%,?,-3%
Cc1ccc(C#N)c(SCC(=O)Nc2nccs2)n1,i,?,i,0%,16µM*,0%
Cc1ccc2nc3c(cc(C(=O)NCC4CCCO4)c(=N)n3C(C)C)c(=O)n2c1 (configuration not stated),i,nt,i,nt,nt,nt
O=C1CC(/C=C/c2ccccn2)=Nc2ccccc2N1,?,-1%,18µM*,2%,?,-1%
CCc1ccccc1NC(=O)c1nnn(CC(=O)Nc2c(C)cc(C)cc2C)c1N,i,nt,i,nt,nt,nt
CCN(CC)CCN1CCN(c2cncc(-c3ccc4ccccc4c3)n2)CC1,?,nt,?,16µM*,nt,23µM*
O=C(CCCSc1nc2ccccc2[nH]1)NCc1ccccc1Cl,16µM*,0%,i,-1%,nt,3%
Cc1cc(C)c2cc(C#N)c(N3CCCN(C(=S)NCCCN(C)C)CC3)nc2c1,?,7.3µM*,?,?,?,?
CCOC(=O)C1CCN(C(=O)CCc2c(C)nc3cc(-c4ccccc4)nn3c2C)CC1,i,?,i,-1%,-5%,7%
O=C1CCC[C@@H]2[C@@H](Cc3ccccc3)[C@H](N3CCN(c4ccccc4)CC3)C[C@@H]3CCN1[C@@H]32,i,?,?,5%,-4%,7%
O=C(c1ccc2c(=O)n(Cc3ccco3)c(=S)[nH]c2c1)N1CCN(Cc2ccccc2)CC1,21µM*,?,?,?,1%,-23%
C[C@@H]1CN([C@H](C)CO)C(=O)c2cc(Br)cnc2O[C@H]1CN(C)C(=O)CC1CC1,i,nt,i,11%,nt,6%
Cc1cccc(-c2oc3ccc(-c4ccc5c(c4)OCO5)cc3c2/C=C/c2ccc(N)cc2)c1,?,?,i,0%,16µM*,?
O=c1cc2oc3cc(O)c(O)cc3c(-c3ccccc3[N+](=O)[O-])c-2cc1O,?,27%,i,21µM*,29%,15µM*
CC(C)NC(=O)C1(C)CCN1C(=O)c1ccccc1Oc1ccccc1 (configuration not stated),i,nt,i,0%,nt,9%
O=C(c1ccccc1)c1ccc(OCCOCCN2CCN(Cc3ccccc3)CC2)cc1,?,?,i,?,?,18µM*
Cc1ccc(-n2cc3c(-c4cccc(Br)c4)nnc(C)c3n2)cc1,16µM*,14%,?,-2%,0%,2%
Cc1cccc(N2CCN(C(=O)CN3CCOc4ccccc43)CC2C)c1 (configuration not stated),i,1%,i,-1%,?,3%
O=C(O)c1ccc(/C=C/c2nc3ccccc3c(=O)[nH]2)cc1,i,7%,i,-1%,?,-3%
Cc1cc2c(cc1C)N[C@]1(C[C@H]3CCCC(=O)N4CC[C@@H](C1)[C@@H]34)C(=Nc1ccccc1C)N2,i,nt,i,nt,nt,nt
SMILES,KB-V1 cytotox,MCF10A rereplic,KB-3-1 tox,HT1080 IDH1KD tx,SW480 rerep,HT1080NT lethal
Oc1c(C(c2ccc(F)cc2)N2CCCC2)sc2nc(-c3ccco3)nn12 (configuration not stated),i,nt,i,nt,nt,nt
O=C1C=CC(=O)N1c1cccc(-c2ccccc2)c1,i,21µM*,i,?,?,21µM*
CCOC(=O)c1cc([N+](=O)[O-])sc1NC(=O)c1ccc(S(=O)(=O)N2CC3(C)CC2CC(C)(C)C3)cc1 (configuration not stated),?,?,4.6µM*,-10%,?,5%
CCOP(=O)(OCC)c1nc(-c2cccc3ccccc23)oc1NCc1ccc(OC)cc1,i,?,i,?,18µM*,?
CCOC(=O)c1cc(C)n(CCc2ccccc2)c1C,i,16%,i,11%,-3%[9.22 µM],27%
O=C(NCC1CCCO1)c1nn2c(c1Cl)NC(c1ccc(F)cc1)CC2C(F)(F)F (configuration not stated),?,11%,i,-5%,-7%,-8%
Cc1c(Cc2ccccc2)sc(/N=C/c2c(O)ccc3ccccc23)c1C(N)=O,?,12µM*,i,?,?,?
CC(Oc1ccc(Cl)cc1Cl)C(=O)Nc1ccc(O)cc1 (configuration not stated),i,4%,i,0%,-2%,-19%
COc1ccc(C(C(=O)NC2CCCC2)N(C(=O)c2snc(-c3ccc(F)cc3)c2N)c2cccc(F)c2)cc1 (configuration not stated),i,?,i,0%,21µM*,-2%
CN(Cc1c(F)cccc1Cl)C(=O)c1ccc(NS(=O)(=O)c2ccc3[nH]c(=O)[nH]c3c2)cc1,i,2%,i,1%,0%,0%
CC1=C(C(=O)NCc2cccc(Br)c2)C2(CCCCC2)OC1=O,i,nt,i,nt,nt,nt
Cn1c(C(=O)N2CCCC(C(=O)NCCc3ccccc3)C2)cc2sccc21 (configuration not stated),?,1%,?,?,-1%,?
c1ccc2c(-c3cc(C4CCNCC4)[nH]n3)cccc2c1,i,?,?,21µM*,13%,23µM*
COc1ccc(C(=O)c2cnc3ccccc3c2-c2ccccc2)cc1,18µM*,18µM*,23µM*,-21%,?,-18%
O=C(Nc1nc(-c2ccccc2)cs1)C1CCCN(S(=O)(=O)c2ccccc2)C1 (configuration not stated),?,8.2µM*,i,?,?,?
NC(N)=NS(=O)(=O)c1ccc(N/C=C/C(=O)c2ccc(Cl)c(Cl)c2)cc1,i,?,i,10%,15µM*,1%
COc1ccc(C(=O)Nc2cc(C)nn2-c2ccc(F)cc2)cc1,i,2%,i,-6%,7%,-2%
C=CCn1c(COc2ccccc2F)nnc1SCC(=O)Nc1cc2oc3ccccc3c2cc1OC,?,12%,?,-21%,4%,-20%

# Screening results from PubChem.
